GPR151 ag: activators of human GPR151. Q8TDV0. PathHunter beta-arrestin GPR151 cells, luminescence. activation, % at 11.2 µM. hit rate 1% among 650,000. AID 1508602; in the data active = activation above about 4.9%
MITF primary: blocks human microphthalmia-associated transcription factor; O75030; inhibition, % at 2.6 µM; AlphaScreen MITF homodimerization, bead proximity signal; AID 1259374; hit rate 0.91% among 650,000; in the data active = inhibition above about 50%
Target sequence (O75030 whole entry, looked up): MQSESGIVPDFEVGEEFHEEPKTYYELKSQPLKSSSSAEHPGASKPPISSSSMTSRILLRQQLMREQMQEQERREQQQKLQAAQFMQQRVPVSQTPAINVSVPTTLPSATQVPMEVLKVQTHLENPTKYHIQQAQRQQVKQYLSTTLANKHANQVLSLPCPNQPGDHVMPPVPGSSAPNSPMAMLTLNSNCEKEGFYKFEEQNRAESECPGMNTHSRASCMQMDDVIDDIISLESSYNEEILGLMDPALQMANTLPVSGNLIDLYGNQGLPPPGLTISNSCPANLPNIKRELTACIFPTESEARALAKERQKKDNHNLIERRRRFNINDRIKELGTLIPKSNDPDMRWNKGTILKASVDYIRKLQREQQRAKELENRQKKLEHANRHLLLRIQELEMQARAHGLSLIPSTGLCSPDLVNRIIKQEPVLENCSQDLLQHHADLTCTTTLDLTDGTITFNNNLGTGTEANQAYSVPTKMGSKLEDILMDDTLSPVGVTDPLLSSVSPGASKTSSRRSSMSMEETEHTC
TEAD-YAP block: TEAD-YAP interaction inhibition. HEK-TIYL cells, TEAD-Gal4/YAP UAS-luciferase luminescence. inhibition, % at 9.12 µM. hit rate 1.4% among 640,000. AID 1259422; in the data active = inhibition above about 32%
FBW7 activator: activators of human E3 ligase FBW7 | normalized activity (activation), % at 26.1 µM | AlphaScreen FBW7–phospho-cyclin E peptide binding, activator screen | hit rate 0.13% among 650,000; in the data active = normalized activity above about 1.9%;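 note: purified mutant Fbw7 with reduced substrate affinity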
GPR151 confirm: confirmation of human GPR151 activators | activation, % at 11.2 µM | AID 1508609 | shares compounds with GPR151 ag | 6,700 tested, under 10 active | GPR151 PathHunter beta-arrestin cells, luminescence, 90 min; % of EA-reagent control over plate median;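 active = mean percent activation across replicates above the confirmation screen cutoff of 4.91%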
GPR119 ag: GPR119 activation, counter-screen for GPR151 activators; GPR119 PathHunter beta-arrestin cells, luminescence, 90 min; 0 = compound-well median, 100 = enzyme-acceptor control; shares compounds with GPR151 ag; AID 1508611; hit rate 0.3% among 6,700; activation, % at 11.2 µM;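 active = mean percent activation in the counterscreen above 29.09%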;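 note: counterscreen on off-target GPR119 to flag nonselective hits from the GPR151 activator screen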
Large screens that a line does not name were inactive (follow-up assays come after a bar, where shown). An excerpt weighted towards active compounds, which were near 3.4% of everything screened.

C=CCn1c(SC(C(=O)NCc2ccccc2)C(=O)NCc2ccccc2)nc2cc(C(=O)NCc3ccco3)ccc2c1=O	none
O=C(Nc1ncc(Cc2cccc(C(F)(F)F)c2)s1)c1cccc([N+](=O)[O-])c1	GPR151 ag 5.1 | GPR151 confirm inactive | GPR119 ag inactive
COc1cc(OC)cc(C(=O)N2CCc3ccccc3C2CNC(=O)Nc2ccc(Cl)c(Cl)c2)c1 (stereo unspecified)	GPR151 ag 5.3 | GPR151 confirm inactive | GPR119 ag inactive
CCCCOc1ccc(C(=O)NC(=S)Nc2ccccn2)cc1	none
CC(=O)c1c(C)[nH]c(C(=O)NCCN(C)Cc2ccccc2)c1C	none
CCOc1cccc2sc(NC(=O)C3=COCCO3)nc12	GPR151 ag 6.6 | GPR151 confirm inactive | GPR119 ag inactive
Cc1nc2ccccc2n1CC(=O)N1CCc2c(nc(N3CCCC3)[nH]c2=O)C1	GPR151 ag 17.3 | GPR151 confirm inactive | GPR119 ag inactive
CCCCC1CN(CCC(=O)NCc2c(C)nn(CC)c2C)Cc2ccccc2O1 (stereo unspecified)	GPR151 ag 7.5 | GPR151 confirm inactive | GPR119 ag inactive
COc1ccc(C(=O)Cn2c(N3CCN(C)CC3)nc3c2c(=O)n(C)c(=O)n3C)cc1	none
Cc1ccc(NC(=O)C(CC(=O)O)NCc2ccco2)cc1 (stereo unspecified)	GPR151 ag 7.6 | GPR151 confirm inactive | GPR119 ag inactive
Cc1ccc(C)c(-c2cc(C(=O)NN3CCOCC3)c3ccccc3n2)c1	GPR151 ag 5.4 | GPR151 confirm inactive | GPR119 ag inactive
Nc1ccc2c(c1)nc(CCCO)n2CCO	none
CS(=O)(=O)N1CCN(c2ccc(C(=O)N3CCOCC3)cc2[N+](=O)[O-])CC1	GPR151 ag 7.6 | GPR151 confirm inactive | GPR119 ag inactive
CCNc1ncc(C)c(NCCN(C(C)C)C(C)C)n1	none
Cc1cc(O)ccc1NC(=O)c1ccccc1	none
COC(=O)c1cn(NC(=O)c2ccccc2OC)c(=O)c2ccccc12	none
COc1cccc(CC2=NOC(C(=O)NC3(c4ccccc4)CC3)C2)c1 (stereo unspecified)	none
COc1ccc(-c2nn3c(C)cc(C)nc3c2Br)cc1	none
CN1CCCc2cc(C(CN)N3CCCCC3)ccc21 (stereo unspecified)	GPR151 ag 6.7 | GPR151 confirm inactive | GPR119 ag inactive
CCCCNCCCOc1cc(C)ccc1C	GPR151 ag 5.0 | GPR151 confirm inactive | GPR119 ag inactive
NC(=O)C1(N2CCCCC2)CCN(S(=O)(=O)c2ccccc2[N+](=O)[O-])CC1	none
CCc1ccccc1NC(=O)CN(Cc1ccccc1)S(=O)(=O)c1ccc(Br)cc1	GPR151 ag 6.6 | GPR151 confirm inactive | GPR119 ag inactive
CSCC(=O)N1CCCC(C(=O)Nc2ccc(-c3cccc(F)c3)cc2)C1 (stereo unspecified)	GPR151 ag 5.6 | GPR151 confirm inactive | GPR119 ag inactive
CO/C(=N\S(=O)(=O)c1ccc(Cl)cc1)c1ccccc1	GPR151 ag 5.9 | GPR151 confirm inactive | GPR119 ag inactive
COc1ccc(OC)c2[nH]c(=O)c(CCNC(=O)c3ccccc3F)cc12	none
CNCCOc1cccc(OC(C)C)c1	GPR151 ag 4.9 | GPR151 confirm inactive | GPR119 ag inactive
CCOc1ccc(-n2c(SCC(=O)NC(C)CC)nnc2-c2ccccn2)cc1 (stereo unspecified)	none
COc1ccc(/C=N/NC(=O)C(=O)Nc2cccc(Cl)c2)cc1OC	GPR151 ag 7.4 | GPR151 confirm inactive | GPR119 ag inactive
O=C(Nc1nc(-c2ccncc2)cs1)c1ccc(S(=O)(=O)N2CCCCC2)cc1	none
CC(C)Cc1ccc(C#N)c(SC2CC(=O)N(c3ccccc3)C2=O)n1 (stereo unspecified)	GPR151 ag 7.5 | GPR151 confirm inactive | GPR119 ag inactive
Cc1ccc(-c2csc(N3CCN(CC(=O)Nc4ccc([N+](=O)[O-])cc4)CC3)n2)cc1	GPR151 ag 7.0 | GPR151 confirm inactive | GPR119 ag inactive
CC[n+]1c(/C=C2\Sc3ccc(C)cc3N2CCO)ccc2ccccc21	GPR151 ag 5.4, TEAD-YAP block 79.8 | GPR151 confirm inactive | GPR119 ag inactive
CCN1C(=O)[C@H]2[C@H]3[C@H](O)[C@H](O)C/C(=N\OCC(C)C)[C@@H]3CC[C@H]2C1=O	GPR151 ag 6.6 (no result: TEAD-YAP block) | GPR151 confirm inactive | GPR119 ag inactive
Cc1ccc(Oc2cccc(NC(=O)/C=C/c3ccco3)c2)nn1	none
CC1=C(C#N)C(c2ccc(C(C)C)cc2)C(C#N)=C(C)N1	GPR151 ag 9.9 | GPR151 confirm inactive | GPR119 ag inactive
CC(C)(CO)NCc1ccc(Br)cc1	GPR151 ag 5.3 | GPR151 confirm inactive | GPR119 ag inactive
CCOC(CNC(=O)Nc1cccc(C(F)(F)F)c1)(OCC)c1ccncc1	none
O=C(Cc1ccccc1)Nc1cc(C(=O)O)cc(C(=O)O)c1	none
COc1ccc(-c2cc(C(F)(F)F)n3nc(C(=O)Nc4ccccc4C(F)(F)F)c(Cl)c3n2)cc1OC	GPR151 ag 6.0 | GPR151 confirm inactive | GPR119 ag inactive
COc1cccc(NC(=O)c2cc([N+](=O)[O-])ccc2Cl)c1	none
CCN(CC)C(=O)c1sc(N)c(C(=O)OC(C)C)c1C	GPR151 ag 16.1 | GPR151 confirm inactive | GPR119 ag inactive
COC(=O)c1ccc(-c2ccc(/C=C3/C(=N)N4N=C(C5CCCCC5)SC4=NC3=O)o2)cc1	none
CCOC(=O)C1CCCN(C(=O)/C(C)=C\c2ccccc2)C1 (stereo unspecified)	GPR151 ag 5.3 | GPR151 confirm inactive | GPR119 ag inactive
CC(=O)Oc1ccc(-c2cccc(C(=O)NC(C)(C)C)c2)cc1	none
O=C(COc1ccc(Cl)cc1Cl)NCCCCO	none
Cc1ccc(NC(=O)CCc2c(C)nc3nc[nH]n3c2=O)cc1	none
CCCN=C(CC)C1=C(O)CC(C)(C)CC1=O	GPR151 ag 5.4 | GPR151 confirm inactive | GPR119 ag inactive
Cn1c(C(=O)N2CCC(Cc3ccccc3)CC2)cc2c(=O)n3ccccc3nc21	none
COCCn1nnnc1C(c1cccc(C#N)c1)N1CCN(c2ccccc2F)CC1 (stereo unspecified)	none
COc1cccc(C(=O)OCc2cccc([N+](=O)[O-])c2)c1	GPR151 ag 6.9 | GPR151 confirm inactive | GPR119 ag inactive
CCC(C(=O)OC)n1cnc2scc(-c3cccc([N+](=O)[O-])c3)c2c1=O (stereo unspecified)	GPR151 ag 15 | GPR151 confirm inactive | GPR119 ag inactive
COc1cccc(CC2(CO)CCN(C(=O)CN3CCCC(c4ccccc4)C3)CC2)c1 (stereo unspecified)	GPR151 ag 5.2 | GPR151 confirm inactive | GPR119 ag inactive
Cc1ccc(NC(=O)COc2ccc(/C=C\c3onc(C)c3[N+](=O)[O-])cc2)cc1	none
CCCCNS(=O)(=O)c1ccc2c(c1)CCN2C(=O)CC	none
CCOC(=O)c1ccc(NC(=S)N2CCC(O)(c3ccc(Br)cc3)CC2)cc1	none
